Bioassay records from PubChem.
This is one part of a sample in which hits are shown more often than they occur.
HTT cytoprotect = cytoprotection in Huntington HTT-Q103 PC12 cell model. PC12 HTT-Q103 induced, cytoprotection, ATP luminescence, 40 h. hit rate 0.14% among 230,000. Potency, µM (doses to about 56.4 µM), most hits filed as activators. AID 1471; note: nearly all actives have a fitted effect of over 45% in size
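Compounds added alongside 100 nM tebufenozide, which induces toxic Q103 huntingtin exon 1-GFP in stable PC12 cells; surviving cells quantified by luminescent ATP measurement. Medium: phenol red-free DMEM, 5% equine and 5% calf serum.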
PNC inhibitor = blocks assembly of the perinucleolar compartment | activity change (PNC), negative = inhibition, % at 10 µM | PC3M PTB-GFP, PNC prevalence imaging, 16 h; active compounds read low | hit rate 3.1% among 140,000;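 active = readout at or below -70, meaning at least 70% loss of cells showing the perinucleolar compartment, a nuclear body marking cancer cells; inconclusive = readout between -30 and a set limit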
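Compounds are pinned in duplicate onto adhered PC3M cells stably expressing GFP-tagged PTB and incubated 16 h at 37 C. Cells are then fixed, nuclei stained with Hoechst, and PNC-positive cells counted.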
HTT aggregate = inhibitors of mutant huntingtin aggregate formation in PC12 cells. PC12 HttQ103-GFP aggregates, Acumen cytometry, 40 h. Potency, µM (highest dose often 46.1 µM), hits mostly inhibitors. hit rate 1.1% among 220,000. AID 1688; note: nearly all actives have a fitted effect of over 60% in size
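Read-out: GFP aggregate count by laser scanning cytometer (488 nm excitation, 500-530 nm emission, 1–25 µm objects >6 SD above background). Cells: PC12, inducible HTTex1-Q103-GFP, 100 nM tebufenozide; compounds titrated.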
Numbers stand for hits; 0 = inactive; ? = inconclusive; - = no result given; [ ] = another dose, or the depositor's remark. Unless noted, calls come from the whole dose curve; as a rule, active = well fitted curve in the direction sought with a large enough effect; inconclusive = small, poorly fitted or top-dose-only effect, or another doubt; inactive = no such curve, though single readings can be large; an effect the other way counts as inactive or inconclusive.

SMILES | HTT cytoprotect | PNC inhibitor | HTT aggregate
CC(=O)c1cccc(NC(=O)Nc2cccnc2)c1 | 0[0.074 µM] | 0 | 7.94µM
CC(=O)C1=C(c2ccccc2)N(C(C)=O)n2c(C)nnc2S1 | 0 | - | 0
CCC1C/C(=C/c2ccco2)C(=O)/C(=C/c2ccco2)C1 (configuration not stated) | 0[10 µM] | -119 | ?
CCCCCCCCCCCCCCCC[n+]1ccc(C(N)=O)cc1 | 0[10 µM] | 0 | 0
O=C(c1cccc(S(=O)(=O)N2CCCCC2)c1)N1CCCCC1 | 0[10 µM] | ? | 0
COc1ccc(N2C(N)=C(C#N)C(c3ccsc3)C3=C2CCCC3=O)c(OC)c1 (configuration not stated) | - | -109 | 0
Oc1cccc(Nc2nc(O)c(/C=C3\C=Nc4ccccc43)s2)c1 | 0[10 µM] | - | 0[9.22 µM]
CC(=O)Nc1ccc(OCC(O)CN2CCN(c3ccc(Cl)cc3)CC2)cc1 (configuration not stated) | 0[10 µM] | -100 | 0
COCCCNCCCOc1ccc(Cl)cc1C(C)(C)C | - | 0 | 7.9µM
COc1ccccc1C1CC(=O)Nc2c1c(=O)n(C)c(=O)n2C (configuration not stated) | 0 | 0 | 0
COc1ccc2nc(SCC(=O)Nc3c(C)cccc3C)[nH]c2c1 | 0 | 0 | 0
c1ccc(-c2cn(-c3ccccc3)c3[n+]2CCCS3)cc1 | 0[10 µM] | - | 0[9.22 µM]
Cc1oc2c(c1C(=O)Nc1cccc(C(=O)O)c1)CCCC2 | 0 | -108 | 0
O=c1oc(-c2ccc(F)cc2)nc2ccsc12 | 0 | -111 | 0
CCCn1c(N)c(C(=O)CSc2nnc(Cc3ccccc3)o2)c(=O)n(C)c1=O | 0[10 µM] | -100 | 0
COCCOC(=O)c1[nH]c2c(c1C)C(=O)CC(c1ccco1)C2 (configuration not stated) | 0 | -95 | 0
CCOC(=O)C1CCCN(C(=O)Cc2ccc(C)cc2)C1 (configuration not stated) | 0 | ? | 0[9.22 µM]
O=C(Nn1cnnc1)c1cc2cc(Br)ccc2oc1=O | 0 | 0 | 0
COC(=O)C1=NN(c2ccc(OC)cc2)C2C(=O)N(c3ccccc3OC)C(=O)C12 (configuration not stated) | 0[10 µM] | - | 0[9.22 µM]
CCn1c(COc2cc(C)cc(C)c2)nnc1SCC(=O)N1CCN(c2ccccc2)CC1 | 0 | ? | 0
CNC(=O)C(=O)NCC1OCCCN1S(=O)(=O)c1cccs1 (configuration not stated) | 0[10 µM] | 0 | 0
CCOc1ccc(-n2c(Cc3cc(=O)[nH]c(=O)[nH]3)nnc2SCC(=O)NC2CCCC2)cc1 | 0 | 0 | 0
COC(=O)N/N=C(\C)c1ccc(OC(F)F)cc1 | 0 | - | 0
Cc1ccc(S(=O)(=O)CC2CSc3nc4ccccc4n32)cc1 (configuration not stated) | 4µM | 0 | 7.1µM
CC(=O)CSc1nc(C(F)(F)F)cc(=O)n1-c1ccccc1 | 0[10 µM] | 0 | 0
SMILES | HTT cytoprotect | PNC inhibitor | HTT aggregate
O=C(N1CCN(c2ccccn2)CC1)N1c2ccccc2Sc2ccccc21 | 0[10 µM] | -84 | ?
CS(=O)(=O)Nc1ccc(Br)cc1C(=O)c1ccccc1 | 0 | -83.7 | 0
CCc1ccc(S(=O)(=O)/N=C2\C=CC(=O)c3ccccc32)cc1 | 0 | - | ?
Cc1noc(N)c1C1(O)C(=O)N(C(C)C)c2ccccc21 (configuration not stated) | 0 | - | 0
CCN(Cc1cc(=O)n2cc(Cl)c(C)c(Cl)c2n1)Cc1nc2ccccc2c(=O)[nH]1 | 0 | - | 0
COc1ccc(C(=O)c2cnc3cc4c(cc3c2C)OCO4)cc1 | 0 | 0 | ?
COc1ccc(C(C)NC(=O)C2C(=O)NC3(C)CC2c2ccccc2O3)cc1 (configuration not stated) | 0 | 0 | 0
CN1CCN(CCCN)CC1 | 0[10 µM] | - | -
COc1ccc(NC(=O)Cn2cnc3c(cnn3C(C)(C)C)c2=O)cc1OC | 0 | - | 0
Cc1ccsc1/C=C1\SC(=S)N(CC2CCCO2)C1=O (configuration not stated) | 0[10 µM] | - | 0[9.22 µM]
Cc1nc(C)c(C(=O)N/N=C/c2cn(C)c3ccccc23)s1 | ? | 0 | 0
CCCCOc1ccc(C(=O)CCN2CCOCC2)cc1 | 0 | - | 0
CN1C2C=C3C(C#N)=C(N)C(C#N)(C#N)[C@@H](c4cccs4)C3C1CC2 (some centres not stated) | 0 | 0 | 0
O=S(=O)(c1ccc(-c2nnc(SCc3ccccc3)o2)cc1)N1CCCC1 | 0 | 0 | 0
Cc1ccc(/C=C/C(=O)N2CCN(c3cccc(C(F)(F)F)c3)CC2)cc1 | 0[10 µM] | 0 | 0
O=C(Cn1cnc(Cl)c1Cl)c1ccc(F)cc1 | 0 | - | 0
CC1CCN(S(=O)(=O)c2ccc(NC(=O)Cn3nnc(-c4ccccc4)n3)cc2)CC1 | 0[10 µM] | -100.0 | 0
Nc1c(S(=O)(=O)c2cccs2)c2nc3ccccc3nc2n1CCc1ccccc1 | 0 | 0 | ?
CS(=O)(=O)c1ccc(N)cc1 | 0[10 µM] | -88 | 0
O=C(CN1CCC(n2nnc3cc(F)ccc32)CC1)NCCc1nc2ccccc2[nH]1 | 0[10 µM] | 0 | 0
CCSc1ccc(C(=O)NCC(=O)O)cc1 | 0[10 µM] | - | 0[9.22 µM]
CC1CCC(C(C)C)C(OCC(O)CN2CCOCC2)C1 (configuration not stated) | 0 | -110 | 0
CCN(CC(=O)NCc1ccc(F)cc1)C(=O)/C=C/c1cccs1 | 0 | - | 0
C=C(C)CC1(NC(C)c2ccccc2)CCCCC1 (configuration not stated) | - | -109 | 0
O=C(O)C1CCN(C(=O)c2ccco2)CC1 | 0 | - | 0
SMILES | HTT cytoprotect | PNC inhibitor | HTT aggregate
Cc1cc(NC(=O)c2ccccc2NS(=O)(=O)c2c(C)c(C)cc(C)c2C)no1 | 0 | 0 | 0
COCCN(C(=O)Nc1ccccc1)c1ccccc1C | 0[10 µM] | -100 | 0
Cc1nnc(N/N=C/c2ccco2)n1N | 0 | - | 0
Cc1cc(=O)n2nc(N3CCCC(C(=O)NC(C)c4ccccc4)C3)sc2n1 (configuration not stated) | 0 | 0 | 0
O=c1oc(-c2ccccc2Cl)nc2ccsc12 | 0 | ? | ?
Cc1cc(C)c2c(c1)[C@@H]1C=CC[C@@H]1[C@H](c1ccc(S(=O)(=O)N3CCOCC3)cc1)N2 | - | -81 | ?
Cc1nn(Cc2ccc(C(=O)Nc3ccccc3F)cc2)c(C)c1Cl | 0[10 µM] | - | 0[9.22 µM]
Cc1nc2sc3c(c2c(=O)o1)CCCC3 | 0 | 0 | 0
CCOc1cc2c(cc1OCC)C(c1ccccc1)N(c1ccccc1)C(=O)C2 (configuration not stated) | 0[10 µM] | -92.9 | 0
O=C(CCNS(=O)(=O)c1ccc(Cl)cc1)N1CCN(Cc2ccccc2)CC1 | - | ? | 0
CC(C)(C)OC(=O)N/N=C/c1c[nH]c2ccccc12 | - | -109 | 0
C=CCOc1ccc(/C=C2\C(=N)N3N=C(S(=O)(=O)CC)SC3=NC2=O)cc1OC | 0 | - | 0
NCCc1nnc(SCC(N)=O)o1 | 0 | 0 | 0
COC(=O)c1sc(NC(=S)NC(=O)c2ccccc2)nc1C | 0[10 µM] | -88 | 0
C=CCNC(=S)NNC(=O)c1ccc(OCCCC)cc1 | 0[10 µM] | -122 | 0
CN(C)S(=O)(=O)c1ccc2c(c1)nc(CCC(=O)NCC1CCCCC1)n2C | 0[10 µM] | 0 | 0
O=c1cc(-c2cccc(Cl)c2)oc2cccc(O)c12 | 0[10 µM] | - | 0[9.22 µM]
COc1cccc(NC(=O)C(C#N)Cc2ccncc2)c1 (configuration not stated) | 0[10 µM] | 0 | 0
CCOC(=O)C1(P(=O)(c2ccc(Cl)cc2)c2ccc(Cl)cc2)CCC1 | 0 | 0 | 0
Nc1ccc2c(c1)C(=O)C(=O)c1ccccc1-2 | 0[10 µM] | -81 | 0.79µM
O=C(CN1CCN(c2ccccc2)CC1)Nc1ccc2c(c1)CCC2 | 0[10 µM] | 0 | 0
COc1ccc(Nc2oc(COc3ccc(C)cc3)nc2C#N)cc1 | 0[10 µM] | -100.0 | 0
O=C(NCc1ccco1)c1cccc2c1C(=O)N(C1CCCCC1)C2 | 0[10 µM] | -100.0 | 0
